Tested on: Vero E6 infected with SARS-CoV-2
Test: inhibition of SARS-CoV-2 cytopathic effect; higher = more antiviral protection, active = above 15
Conditions: 48 h

Measured: inhibition of SARS-CoV-2 cytopathic effect

CC[N+](CC)(CC)CCOc1ccc(/C=C/c2ccccc2)cc1
inactive: 1 nM -0.65% | 8.33 nM 1.39% | 100 nM 2.2% | 833.33 nM 1.89% | 10000 nM 7.99%

Oc1ccc(CC2NCCc3cc(O)c(O)cc32)cc1 (stereo not given) [higenamine]
inactive: 1 nM 1.31% | 8.33 nM 2.53% | 100 nM 1.77% | 833.33 nM -0.52% | 10000 nM -2.56%

CC(COc1ccccc1)N(CCCl)Cc1ccccc1 (stereo not given) [phenoxybenzamine]
inactive: 1 nM 2.45% | 8.33 nM 2.51% | 100 nM 1.57% | 833.33 nM 0.91% | 10000 nM -0.17%

C[C@@H]1O[C@@H](O[C@@H]2[C@@H](O)[C@H](OCCc3ccc(O)c(O)c3)O[C@H](CO)[C@H]2OC(=O)/C=C/c2ccc(O)c(O)c2)[C@H](O)[C@H](O)[C@H]1O [verbascoside]
inactive: 1 nM -0.06% | 8.33 nM -0.95% | 100 nM 0.7% | 833.33 nM -1.19% | 10000 nM -1.48%

CC(=O)Nc1ccc(OC(C)=O)cc1 [diacetamate]
inactive: 1 nM -0.51% | 8.33 nM 0.65% | 100 nM 3.04% | 833.33 nM 0.82% | 10000 nM 2.03%

Reference: the supplement of paper PMC13380429
